Most compounds without a hit are left out; they make up all but 2.7% or so of the library.
KDM5B inhibitor = inhibitors of human KDM5B histone demethylase | Q9UGL1 | KDM5B demethylase, FDH-coupled NADH fluorescence (FDH is formaldehyde dehydrogenase) | Potency, µM (highest dose often 57.7 µM), most hits filed as inhibitors | 2.6% of 220,000 active; note: potency is the fitted concentration of half-maximal effect; 0% is about no effect; nearly all actives have a fitted effect of over 70% in size
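Coupled FDH/NAD⁺ fluorescence readout. KDM5BΔAP 200 nM final; compound titration, 10 min RT preincubation; substrate mix 12.5 µM H3K4me3, 25 µM 2-OG, 50 µM Fe(II), 100 µM ascorbate, 0.25 mM NAD⁺, 0.25 U/mL FDH; ΔRFU over 30 min.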
IP6K1 inh = blocks human inositol hexakisphosphate kinase 1. 0.81% of 140,000 active. AID 1645851. activity change, % (series mostly up to about 58 µM). Q92551. IP6K1 kinase, ADP-Glo luminescence, 2 h; active compounds read low; in the data active = activity change below about -25%; note: % is set by controls: 0 for no effect and ±100 for the full control effect
Target sequence (Q92551 whole entry, looked up): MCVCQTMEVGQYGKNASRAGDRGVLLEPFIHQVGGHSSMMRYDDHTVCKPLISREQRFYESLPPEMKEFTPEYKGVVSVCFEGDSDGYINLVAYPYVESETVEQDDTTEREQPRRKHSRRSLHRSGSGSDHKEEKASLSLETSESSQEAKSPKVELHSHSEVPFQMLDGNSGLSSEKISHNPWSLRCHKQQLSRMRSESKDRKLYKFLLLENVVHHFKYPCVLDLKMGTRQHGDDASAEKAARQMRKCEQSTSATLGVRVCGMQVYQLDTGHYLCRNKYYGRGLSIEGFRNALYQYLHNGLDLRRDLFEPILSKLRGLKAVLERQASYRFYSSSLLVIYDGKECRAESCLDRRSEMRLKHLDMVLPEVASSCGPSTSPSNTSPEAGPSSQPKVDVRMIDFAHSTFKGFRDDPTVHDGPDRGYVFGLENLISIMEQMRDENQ
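ADP-Glo luminescence measures ADP made by human IP6K1 during a 2 h RT reaction with ATP/IP6 (mix at 1.3 mM/130 uM); top library doses 57.5 and 19.1 uM final.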
IP6K1 conf = human IP6K1 inhibition, confirmatory | shares compounds with IP6K1 inh | 13% of 1,200 active | recombinant IP6K1 kinase, ADP-Glo luminescence, 2 h | AID 1645852 | Potency, µM (series often up to 49 µM), without a hit: top-dose activity change, negative = inhibition, hits mostly inhibitors; note: potency is the fitted concentration of half-maximal effect; % is set by controls: 0 for no effect and ±100 for the full control effect; nearly all actives have a fitted effect of over 65% in size
* marks the source's active call; other numbers are inactive results; i = inactive; u = inconclusive; x = not tested or not shown. Unless noted, calls come from the whole dose curve; as a rule, active = well fitted inhibition curve with a large enough effect; inconclusive = small, poorly fitted or top-dose-only effect; inactive = no such curve, though single readings can be large or run the other way.

SMILES	KDM5B inhibitor	IP6K1 inh	IP6K1 conf
COc1ccc(OC)c(NC(=O)CC2SCCNC2=O)c1 (stereo unspecified)	i	x	x
CCOCCNc1ncnc2c1CN(C1CCCNCC1)C(=O)CN2C (stereo unspecified)	u	-28*	-9%
COc1ccc(-c2nc(C3CC3)nc3c2CCN(CC2CC2)CC3)cc1	u	1	x
CN(Cc1ccc(C(F)(F)F)cc1)C(=O)CCn1cnc2c1c(=O)n(C)c(=O)n2C	i	x	x
NC(=O)Cc1c[nH]c2ncc(-c3cccc(F)c3)cc12	32µM*	-35*	u
Cc1noc(C)c1-c1cc2cc(CO)oc2c(NC2CCN(C)CC2)n1	u	9	x
COc1ccc(-c2ccnc(N[C@H]3CO[C@H]4[C@@H]3OC[C@@H]4NS(=O)(=O)c3ccc(C)cc3)n2)cc1	i	-2	x
CN(Cc1ccccc1)C(=O)c1ccnc(-c2nnc3ccc(N(C)c4ccccc4)nn23)c1	i	-3	x
CC(=O)Nc1ccc(NS(=O)(=O)c2ccc(Cl)s2)cc1	i	-28*	-25%
CC(C)(C)C1CCC2(CC1)NC(=O)N(CC(=O)Nc1ccc3c(c1)OCCO3)C2=O (stereo unspecified)	i	-10	x
Cc1nc(N2CCCC2)ncc1C(=O)N1CCN(c2ccccc2F)CC1	u	-7	x
CCc1cnc2c(c1SCCC(C)C)c(=O)n(C)c(=O)n2C	i	-28*	-18%
O=C(O)c1cccc(CN2C(=O)/C(=C(\c3ccccc3)c3ccc(Cl)cc3)c3ccccc32)c1	x	-26*	21µM*
O=C(CCc1ccc(O)cc1)c1c(O)cc(O)cc1O	x	x	5.2µM*
Cc1ccc(NC(=O)Cn2c(=O)nc(-c3ccccc3F)c3cc(Cl)ccc32)c(Br)c1	u	-3	x
Cc1ccccc1[C@@H]1CN(C(=O)CCC(=O)NC2CCCC2)C[C@H]1C(=O)O	i	-35*	13%
CCCN(C(=O)Cn1ncc2c([nH]c3ccccc32)c1=O)c1ccc(F)cc1	i	-37*	-16%
CC1(C)CC(CC(=O)O)(c2cccc(C(F)(F)F)c2)CCO1 (stereo unspecified)	i	x	x
Cc1ccc(OCC(=O)Nc2ccc3nc(SCC(N)=O)sc3c2)cc1	i	8	x
Cc1nn2c(c1-c1ccccc1C(C)C)N(Cc1ccc(C(=O)O)cc1)CCC2	i	26	x
CCCn1nc(C(=O)N2CCN(c3ccccn3)CC2)c2ccccc2c1=O	i	x	x
Cc1ccc(N(CC(=O)NCCN2CCOCC2)S(=O)(=O)c2ccc(Cl)cc2)cc1C	i	x	x
Cc1nn(-c2ccccc2)c2c1C(C)N(CC1CN([S+](=O)([O-])c3cccc(C(F)(F)F)c3)C1)C2=O (stereo unspecified)	x	15	x
Cc1ncc(CN2CCC(C(=O)Nc3cccc(-c4cc5ccccc5[nH]4)c3)CC2)cn1	u	19	x
COc1ccc(NC(=O)CN2CCN(Cc3ccccc3Cl)S2(=O)=O)cc1Cl	i	-29*	u
SMILES	KDM5B inhibitor	IP6K1 inh	IP6K1 conf
CCOc1ccc(-c2cc3c(=O)n(CCNC(=O)c4ccc(C)cc4)ccn3n2)cc1	i	-2	x
Cc1c(Cl)cccc1NC(=O)CSc1ncnc2ccccc12	i	x	x
O=C(Nc1cccnc1)c1ccnc(-c2nnc3ccc(Nc4ccccc4)nn23)c1	u	-56*	u
CCCCCCCC(=O)[O-].CCCCCCCC(=O)[O-].[Zn+2]	x	-36*	u
O=C(Cc1c[nH]c2ccccc12)NC1CCCc2c1[nH]c1ccc(F)cc21 (stereo unspecified)	u	-11	x
COCC1CN(C2CCC2)CC12CCN(C(=O)COc1ccccc1)CC2 (stereo unspecified)	u	8	x
COCCCNc1nc(NCc2ccccc2OC)c2cnn(C)c2n1	u	-30*	-14%
COc1ccc(NC(=O)c2nnn(Cc3ccccc3C)c2N)c(OC)c1	u	-27*	-11%
Cn1ccc2cc(S(=O)(=O)N3CCCC(C(=O)NCc4ccccc4)C3)ccc21 (stereo unspecified)	i	-3	x
Clc1ccccc1C1(c2ccnc(C3CCCC3)n2)CCNCC1	i	0	x
Cc1cccc(CN2CCCC(O)(CN3CCC(C)CC3)C2=O)c1 (stereo unspecified)	i	-7	x
Cc1ccc(CNC(=O)Cc2c(C)c3c(cc(C)c4c(C)coc43)oc2=O)cc1	i	-26*	-20%
CC(C)CCOc1ccc(CO[C@@H]2[C@H]3OC(C)(C)O[C@H]3O[C@@H]2[C@@H](O)CO)cc1	i	x	x
CN(C)c1cccc(-c2cnc3[nH]cc(CC(=O)NCc4cccnc4)c3c2)c1	u	-18	x
Cc1nn(-c2ccccc2)c(OC(=O)c2ccc(Br)cc2)c1S(=O)(=O)c1ccccc1	u	-32*	28%
CCCN(CCC)CCNC(=O)c1cc2c(=O)oc3ccc(C)cc3c2s1	u	-25*	-4%
CCCCCCn1nc(C(=O)OCC#N)c2ccccc2c1=O	i	x	x
CCc1noc(-c2ccn3c(CNC(=O)c4cccc(F)c4)nnc3c2)n1	i	17	x
COc1ccc2oc(=O)cc(CN3CCN(C(=O)c4c(OC)cccc4OC)CC3)c2c1	i	x	x
COc1ccc(CCc2nc3nccc(-c4ccc5c(c4)OCCCO5)n3n2)cc1OC	u	3	x
COc1cccc(NC(=O)CSCc2cc(=O)c3ccc(C)c(C)c3[nH]2)c1	i	-37*	u
C=CCOc1cc(C)c2c(c1C)[C@H](O)C([C@H](C)C(=O)NCCOC)CC2 (stereo partly specified)	i	-3	x
Cc1cc(NC(=O)c2cc(-c3ccc[nH]3)n[nH]2)ccc1F	i	22	x
COc1cccc(NC(=O)C2(C)CCc3cnc(NCc4ccccc4)nc32)c1 (stereo unspecified)	i	24	x
O=C(c1ccc2c(c1)OCO2)N1CCC2(CC1)C(=O)Nc1ccccc12	i	-33*	u
SMILES	KDM5B inhibitor	IP6K1 inh	IP6K1 conf
COc1ccccc1-c1nc(-c2c(C)noc2C)cc2[nH]c(C)cc12	i	-3	x
CN(CC(=O)Nc1ccc(Cl)c(C(F)(F)F)c1)C(=O)CN1CCCCC1	i	x	x
NCCCCOCc1ccccc1	i	x	x
COc1ccc(CC(=O)Nc2c(NCC3CCCCC3)c3ccccc3oc2=O)cc1	i	x	x
O=C(Nc1ccccc1)N1CCn2c(nn(-c3ccc(C(F)(F)F)cc3)c2=O)C1	i	10	x
CC(=O)N1CCN(c2nc(-c3ccccc3)nc3ccccc23)CC1	i	x	x
Cc1nn(-c2ccccc2)c2c1C(C1CC1)N(CC1CN(C(=O)Cc3ccccc3)C1)C2=O (stereo unspecified)	x	6	x
Cc1cc(C(=O)N2CCCC(c3[nH]ccc3C(N)=O)C2)c(C)n1Cc1ccco1 (stereo unspecified)	u	30	x
COc1ccc(C(=O)N2CC(Oc3ccc(-c4nc(-c5ccccc5)no4)cc3)C2)cc1	i	10	x
Fc1cc(F)cc(Cc2nc3nccc(-c4cccs4)n3n2)c1	25µM*	-6	x
Cc1cccc(-c2noc(-c3nnn4c3COC(c3ccc(F)cc3)C4)n2)c1 (stereo unspecified)	i	-10	x
CCc1ccccc1NC(=O)Nc1cccc(-c2ccc(N3CCOCC3)nn2)c1	i	-26*	-24%
CCn1c2ccccc2c2cc(CN3CCN(Cc4ccccc4F)CC3)ccc21	u	-26*	-1%
COc1ccccc1-c1cc(C(=O)NCc2ccccc2Cl)nn2cnnc12	x	3	x
CCc1noc(-c2nc(-c3ccc(OC)cc3)no2)n1	i	5	x

Bioassay records from PubChem.
